Test results: PubChem BioAssay (NCATS)
Inconclusive results are not listed. Active and inactive are the calls of the source. Calls follow the shape of the dose curve; as a rule, active = well fitted curve in the direction sought with a large enough effect; inconclusive = small, poorly fitted or top-dose-only effect, or another doubt; inactive = no such curve, though single readings can be large; an effect the other way counts as inactive or inconclusive.

How the values were obtained:
[1] = Quantitative High-Throughput drug screen in 47 multiple myeloma cell lines against the NCATS MIPE library collection: Karpas25_ECACC cell viability assay (AID 1918968; also: nearly all actives have a fitted effect of over 35% in size); details: Karpas25 myeloma viability, CellTiter-Glo ATP, 48 h; series mostly up to 45.8 µM
How it was run: (§1)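 qHTS of the MIPE 4.0 collection: 500 myeloma cells/well, 48 h drug exposure at 37C in 5% CO2, then CellTiter-Glo for 5 min at room temperature before luminescence reading.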

[2] = Quantitative High-Throughput drug screen in 47 multiple myeloma cell lines against the NCATS MIPE library collection: KMS12BM_JCRB cell viability assay (AID 1918971); details: KMS12BM myeloma viability, CellTiter-Glo ATP, 48 h; series mostly up to 45.8 µM; also: nearly all actives have a fitted effect of over 35% in size
How it was run: (§2)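 Luminescent ATP measurement with CellTiter-Glo gives viability, scaled between DMSO-only wells (100%) and media-only wells (0%). Cells, 500 per well, faced library compounds for 48 hours at 37C.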

[3] = Quantitative High-Throughput drug screen in 47 multiple myeloma cell lines against the NCATS MIPE library collection: KMS20_JCRB cell viability assay (AID 1918973); details: CellTiter-Glo ATP, 48 h; series mostly up to 45.8 µM; also: nearly all actives have a fitted effect of over 45% in size
How it was run: as §1

[4] = Quantitative High-Throughput drug screen in 47 multiple myeloma cell lines against the NCATS MIPE library collection: KMS26_JCRB cell viability assay (AID 1918975); details: KMS26 myeloma cells viability, CellTiter-Glo ATP, 48 h; series mostly up to 45.8 µM; also: nearly all actives have a fitted effect of over 45% in size
How it was run: as §2

[5] = Quantitative High-Throughput drug screen in 47 multiple myeloma cell lines against the NCATS MIPE library collection: NCIH929_DSMZ cell viability assay (AID 1918978); details: NCI-H929 myeloma viability, CellTiter-Glo ATP, 48 h; series mostly up to 45.8 µM; also: nearly all actives have a fitted effect of over 35% in size
How it was run: (§3)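 Plated at 500 cells per well, myeloma lines received MIPE 4.0 compounds by pin tool. Following 48 h culture at 37 °C, CellTiter-Glo luminescence gave viability relative to DMSO and media-only controls.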

[6] = Quantitative High-Throughput drug screen in 47 multiple myeloma cell lines against the NCATS MIPE library collection: KMS12PE_JCRB cell viability assay (AID 1918972); details: KMS12PE myeloma viability, CellTiter-Glo ATP, 48 h; series mostly up to 45.8 µM; also: nearly all actives have a fitted effect of over 30% in size
How it was run: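 We plated 500 myeloma cells per well, pinned in MIPE 4.0 compounds, and incubated for 48 hours at 37C. ATP was then quantified with CellTiter-Glo, with DMSO and media-only wells defining 100% and 0%.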

[7] = Quantitative High-Throughput drug screen in 47 multiple myeloma cell lines against the NCATS MIPE library collection: MMM1_PLB cell viability assay (AID 1918976); details: MMM1 myeloma cells viability, CellTiter-Glo, 48 h; series mostly up to 45.8 µM; also: nearly all actives have a fitted effect of over 35% in size
How it was run: as §3

[8] = Quantitative High-Throughput drug screen in 47 multiple myeloma cell lines against the NCATS MIPE library collection: KMS21BM_JCRB cell viability assay (AID 1918974); details: ATP luminescence, 48 h; viability: at 45.8 µM (top of the series) unless noted
How it was run: as §1

[9] = Quantitative High-Throughput drug screen in 47 multiple myeloma cell lines against the NCATS MIPE library collection: MOLP8_DSMZ cell viability assay (AID 1918977); details: MOLP8 myeloma viability, CellTiter-Glo ATP luminescence, 48 h; series mostly up to 45.8 µM; also: nearly all actives have a fitted effect of over 45% in size
How it was run: as §3

[10] = Quantitative High-Throughput drug screen in 47 multiple myeloma cell lines against the NCATS MIPE library collection: KMS27_JCRB cell viability assay (AID 1918970); details: KMS27 myeloma cells, CellTiter-Glo ATP viability, 48 h; series mostly up to 45.8 µM; also: nearly all actives have a fitted effect of over 30% in size
How it was run: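 Viability inhibition screen, 48 h compound exposure, luminescent ATP read-out.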
Potency is read from the fitted curve at half-maximal effect.

O=S(=O)(N=Cc1c(O)ccc2ccccc12)c1cccs1
active: Potency [1] 1.05 µM | Potency [3] 0.833 µM | Potency [4] 16.6 µM | Potency [5] 4.69 µM
inactive: Potency [2]

CNC(=O)c1ccc(C)c(-n2c(C)cc(OCc3ccc(F)cc3F)c(Br)c2=O)c1
active: Potency [1] 8.33 µM | Potency [6] 18.7 µM | Potency [7] 18.7 µM | Potency [5] 5.9 µM

NNCCc1ccccc1
active: Potency [1] 8.33 µM | Potency [2] 14.8 µM | Potency [6] 14.8 µM | Potency [8] 13.2 µM | Potency [7] 5.9 µM
inactive: Potency [5]

Oc1cccc(-c2nc(N3CCOCC3)c3oc4ncccc4c3n2)c1
active: Potency [1] 0.054 µM | Potency [6] 0.121 µM | Potency [3] 0.152 µM | viability [8] 37.2% [at 92.2 µM] | Potency [4] 0.215 µM | Potency [7] 0.0679 µM | Potency [9] 0.0152 µM | Potency [5] 0.0191 µM

Cc1n[nH]c(C)c1Cc1sc2c(c1C(=O)N1C[C@H](O)CO1)c(=O)n(C)c(=O)n2CC(C)C
active: Potency [2] 2.64 µM | Potency [9] 0.935 µM
inactive: Potency [1] | Potency [5]

Cn1cnc([N+](=O)[O-])c1Sc1ncnc2nc[nH]c12
active: Potency [1] 16.6 µM | Potency [4] 11.8 µM | Potency [5] 16.6 µM
inactive: Potency [2] | Potency [9]

O=C1[C@H](Cc2ccc(O)cc2)N2C(=O)CCN(C(=O)NCc3ccccc3)[C@H]2CN1Cc1cccc2ccccc12
inactive: Potency [6]
active: Potency [1] 14.8 µM | Potency [2] 4.18 µM | Potency [4] 7.43 µM | Potency [5] 3.72 µM

COc1ccc(-c2ccc3c(N4CCOC[C@H]4C)nc(N4CCOC[C@H]4C)nc3n2)cc1CO
active: Potency [1] 0.0166 µM | Potency [2] 0.0118 µM | Potency [6] 0.059 µM | Potency [3] 0.0093 µM | Potency [8] 0.0662 µM | Potency [4] 4.69 µM | Potency [7] 0.0105 µM

CC(C)(Sc1ccc(CCN(CCCCC2CCCCC2)C(=O)NC2CCCCC2)cc1)C(=O)O
inactive: Potency [1] | Potency [10] | Potency [5]

Nc1ccc(S(=O)(=O)Nc2ccnn2-c2ccccc2)cc1
inactive: Potency [1] | Potency [2] | Potency [6] | Potency [8] | Potency [9] | Potency [5]

CCCS(=O)(=O)Nc1ccc(F)c(C(=O)c2c[nH]c3ncc(Cl)cc23)c1F
active: Potency [1] 14.8 µM | Potency [6] 16.6 µM
inactive: Potency [4]

CC(C)NCC(O)COc1ccc(COCCOC(C)C)cc1 (stereo not drawn)
inactive: Potency [1] | Potency [6] | Potency [4] | Potency [5]
active: Potency [7] 7.43 µM

Nc1nccc(-c2ccc3noc(-c4ccc(Cl)cc4)c3c2)n1
active: Potency [5] 20.9 µM
inactive: Potency [1] | Potency [10] | Potency [9]

COc1ccc(COc2cc3oc(=O)c4cc(C(C)O)ccc4c3cc2OC)cc1 (stereo not drawn)
active: Potency [1] 18.7 µM | Potency [2] 23.5 µM | Potency [6] 2.64 µM | Potency [4] 11.8 µM | Potency [9] 18.7 µM | Potency [5] 26.4 µM

CCOC(=O)N1CCC(=C2c3ccc(Cl)cc3CCc3cccnc32)CC1
inactive: Potency [1] | Potency [6]
active: Potency [2] 23.5 µM | Potency [4] 18.7 µM | Potency [7] 23.5 µM | Potency [5] 7.43 µM

CCC(C)n1ncn(-c2ccc(N3CCN(c4ccc(OC[C@H]5CO[C@](Cn6cncn6)(c6ccc(Cl)cc6Cl)O5)cc4)CC3)cc2)c1=O (stereo partly drawn)
inactive: Potency [1] | Potency [5]
active: Potency [2] 3.32 µM

CS(=O)(=O)Oc1ccc2c(NC(N)=O)c(C(=O)c3ccc(Cl)cc3Cl)oc2c1
inactive: Potency [2] | Potency [4]
active: Potency [1] 4.69 µM | Potency [6] 9.35 µM | Potency [8] 2.35 µM | Potency [5] 9.35 µM

CC(C)(C)NCC(O)c1ccc(O)c(CO)c1 (stereo not drawn)
inactive: Potency [6] | Potency [3] | Potency [8] | Potency [5]
active: Potency [1] 0.0418 µM

NC(=O)c1cnccn1
inactive: Potency [1] | Potency [10] | Potency [5]

Cn1cc(-c2ccc3nnc(C(F)(F)c4ccc5ncccc5c4)n3n2)cn1
active: Potency [1] 18.7 µM | Potency [6] 20.9 µM
inactive: Potency [3] | Potency [5]

CS(=O)(=O)c1cccc(CNc2nc(Nc3ccc4c(c3)CCC(=O)N4)ncc2C(F)(F)F)c1
active: Potency [1] 18.7 µM | Potency [6] 4.69 µM | Potency [3] 14.8 µM | Potency [4] 18.7 µM | Potency [5] 10.5 µM

Oc1ccc(C2CNCCc3c2cc(O)c(O)c3Cl)cc1 (stereo not drawn)
inactive: Potency [2] | Potency [6] | Potency [3] | Potency [9]
active: Potency [1] 5.9 µM | Potency [8] 18.7 µM | Potency [4] 1.32 µM | Potency [5] 16.6 µM

CCn1c(-c2nonc2N)nc2c(C#CC(C)(C)O)ncc(OC[C@H]3CCCNC3)c21
active: Potency [1] 1.18 µM | Potency [10] 0.418 µM | Potency [5] 0.0209 µM

CC(=O)NC(C)c1ccc(Oc2ccc(OC(C)C)cc2)cc1 (stereo not drawn)
active: Potency [1] 3.72 µM | Potency [2] 13.2 µM | Potency [6] 5.9 µM | Potency [9] 18.7 µM | Potency [5] 10.5 µM

CN1CCN(CCCN2c3ccccc3Sc3ccc(C(F)(F)F)cc32)CC1
active: Potency [1] 4.18 µM | Potency [3] 16.6 µM | Potency [5] 2.09 µM
inactive: Potency [2] | Potency [6] | Potency [4]

CCCCCCCc1ccc(CCc2cccc(O)c2C(=O)O)cc1
active: Potency [1] 20.9 µM | Potency [7] 14.8 µM
inactive: Potency [6]
